Assay results as given in PubChem BioAssay (Tox21).
Where “and” joins values, the source holds several entries; their conditions need not be identical. Equal values may be shown once. Records with an inconclusive call do not appear. A structure can be active in one record and inactive in another. Calls of active or inactive are those of the source. Calls come from the whole dose curve; as a rule, active = well fitted cell-killing curve with a large enough effect in the repeat runs; inconclusive = weak or mixed curves, or effect the other way; inactive = no such curve, though single readings can be large or run the other way.

Assay: qHTS assay for identifying genotoxic compounds that show differential cytotoxicity against isogenic chicken DT40 cell lines with known DNA damage response pathways - Rev3 mutant cell line (AID 743014); note: nearly all actives have a fitted effect of over 55% in size
Settings: chicken DT40 Rev3-/- viability, CellTiter-Glo, 40 h; series mostly up to 68.4 µM; activity, negative = cytotoxicity: at the top concentration
Excerpt: National Center for Advancing Translational Sciences [NCATS]
NIH Chemical Genomics Center [NCGC]
U.S. Environmental Protection Agency [EPA]
National Institutes of Environmental Health Sciences [NIEHS]
National Toxicology Program [NTP]
U.S. Food and Drug Administration [FDA]
DNA repair pathways play a critical role in cellular homeostasis by repairing DNA damage induced by endogenous processes and xenobiotics. Isogenic chicken DT40 cell lines deficient in different DNA repair pathways can be used to identify genotoxic compounds and aid in characterizing the nature of the DNA damage induced. Two DNA repair-deficient cell lines with disrupted genes, Rad54/Ku70 or Rev3, were used to screen the Tox21 10K compound library. Possible genotoxicity was based on the presence of a significant increase in cytotoxicity in one or more of the DNA repair-deficient cell lines compared to that observed in the parental DNA repair-proficient cell line. CellTiter Glo viability assay (Promega, Madison, WI) was used to measure cell viability in these cells after compound treatment. This assay includes the data from the Rev3 mutant cell line.
Tox21 Assay Protocol Summary:
300 DT40 mutant cells in 5 uL/well were dispensed into white, solid-bottom 1536-well plates using a Multidrop Combi (ThermoFisher Scientific, Waltham, MA) dispenser. After the assay plates were incubated at 37 C/5% CO2 for approximately 0.5 hour, 23 nL of compounds dissolved in DMSO, positive controls or DMSO only was transferred into the assay plate by a pintool work station (Kalypsys, San Diego, CA). The assay plates were incubated at 37 C/5% CO2 for 40 hours. After 5 uL per well of CellTiter-Glo reagent was added into each well of the assay plates, the plates were incubated for 30 min at room temperature and the luminescence intensity of the plates was measured using a ViewLux (PerkinElmer, Shelton, CT) plate reader.
% is set by controls: 0 for no effect and ±100 for the full control effect; potency is the fitted concentration of half-maximal effect.

Compound	Potency	activity, negative = cytotoxicity
O=[N+]([O-])c1ccc(Oc2ccc(C(F)(F)F)cc2[N+](=O)[O-])cc1	17.2 µM (active)	–
CC(=O)/C=C/c1ccc2c(c1)OCO2	68.9 µM (active)	–
ClC1=C(Cl)C2(Cl)C3C(Cl)C=CC3C1(Cl)C2(Cl)Cl (stereo not given)	30.6 µM (active)	–
CCCN(CC)CC1COC2(CCC(C(C)(C)C)CC2)O1 (stereo not given)	0.686 µM (active)	–
C=CCC1=C(C)C(OC(=O)C2C(C=C(C)C)C2(C)C)CC1=O (stereo not given)	16.8 µM (active)	–
CN(C)CCc1c[nH]c2ccc(O)cc12	–	9.81% (inactive)
ClCc1ccc(Cl)cc1Cl	–	-4.09% (inactive)
O=c1ssc(Cl)c1Cl	2.17 µM (active)	–
C1CCC2CCCCC2C1 (stereo not given)	–	8.32% [at 95 µM] (inactive)
CC(=O)[O-].CC(=O)[O-].[Hg+2]	1.54 µM (active)	–
CC(C)(O)c1cnn2c(-c3ccc(F)c(-c4c(F)cccc4C#N)c3)cnc2n1	30.6 µM (active)	–
CC(=O)C(Cl)(Cl)Cl	16.6 µM (active)	–
CN(C)C(=S)S	1.21 µM (active) and 1.72 µM (active)	–
CN(C)[C@@H]1C(=O)C(C(N)=O)=C(O)[C@@]2(O)C(=O)C3=C(O)c4c(O)ccc(Cl)c4[C@@](C)(O)[C@H]3C[C@@H]12	inactive and 55.6 µM (active)	–
Cc1cc(N=Nc2ccccc2C)ccc1N	54.5 µM (active) and 48.6 µM (active)	–
COc1cc(N)c(Cl)cc1C(=O)NC1CN2CCC1CC2 (stereo not given)	–	3.08% (inactive)
O=C/C(Cl)=C(/Cl)C(=O)O	19.3 µM (active) and 15.4 µM (active)	–
O=C(CCl)Nc1ccccc1	10.9 µM (active)	–
CCOCCOC(C)=O	–	-16.1% (inactive)
CCOC(=O)CC(=O)CCl	19.3 µM (active)	–

Compound	Potency	activity, negative = cytotoxicity
C=CC(=O)OCCCCOC(=O)C=C	27.3 µM (active)	–
O=C1c2ccccc2C(=O)C1C(=O)C(c1ccccc1)c1ccc(Cl)cc1 (stereo not given)	27.3 µM (active)	–
c1ccc2c(c1)OCC(C1=NCCN1)O2 (stereo not given)	7.5 µM (active)	–
CCOC(=O)OC1=C(c2cc(C)ccc2C)C(=O)NC12CCC(OC)CC2 (stereo not given)	30.6 µM (active)	–
N#CCCSCCC#N	–	18.9% (inactive)
CCCCCCCCCC[N+](C)(C)CCCCCCCCCC	841 nM (active) and 433 nM (active)	–
O=[N+]([O-])c1cc(C(F)(F)F)c(Cl)c([N+](=O)[O-])c1Cl	0.486 µM (active)	–
CCCCCCCCCCCCCC[P+](CCCCCC)(CCCCCC)CCCCCC (tested in a mixture with another compound)	3.86 µM (active)	–
BrC(Br)C(Br)(Br)Br	–	10.6% [at 95 µM] (inactive)
CCCN(CCC)c1c([N+](=O)[O-])cc(S(N)(=O)=O)cc1[N+](=O)[O-]	16.9 µM (active)	–
Oc1cc(Cl)c(Cl)c(Cl)c1	–	2.35% (inactive)
Cc1cc(C)c(C2=C(OC(=O)CC(C)(C)C)C3(CCCC3)OC2=O)c(C)c1	–	-25.2% [at 95 µM] (inactive)
CC[C@H]1C[C@@H]2C[C@H]3c4[nH]c5ccc(OC)cc5c4CCN(C2)[C@@H]13	47.7 µM (active)	–
CCCOCC(=Nc1ccc(Cl)cc1C(F)(F)F)n1ccnc1	4.32 µM (active)	–
Cc1cc(C)cc(OP(=O)(Oc2cc(C)cc(C)c2)Oc2cc(C)cc(C)c2)c1	–	-0.755% [at 95 µM] (inactive)
O=[N+]([O-])O.O=[N+]([O-])O.[Cd]	27.3 µM (active)	–
Clc1ccc(CSC(Cn2ccnc2)c2ccc(Cl)cc2Cl)cc1 (stereo not given)	11.4 µM (active)	–
CCOP(=S)(OCC)OC(Cl)C(Cl)(Cl)Cl (stereo not given)	–	-22.2% (inactive)
Oc1ccc(C(=C(Cl)Cl)c2ccc(O)cc2)cc1	–	4.07% (inactive)
O=[N+]([O-])c1cc([N+](=O)[O-])c2ccccc2c1	13.7 µM (active)	–
